Assay results taken from PubChem BioAssay (NCATS).
Inconclusive results are not listed. Active and inactive are the calls of the source. Calls come from the whole dose curve; as a rule, active = well fitted curve in the direction sought with a large enough effect; inconclusive = small, poorly fitted or top-dose-only effect, or another doubt; inactive = no such curve, though single readings can be large; an effect the other way counts as inactive or inconclusive.

Columns and labels:
[1] = qHTS of pediatric cancer cell lines to identify multiple opportunities for drug repurposing: Primary screen for LAN-5 cells (AID 1347100)
Outline: (§1)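 Cells (500-1,000/well) rested 5 h, then received compounds for 48 h; metabolically active cells were measured by CellTiter-Glo luminescence. Final concentrations spanned up to 46 µM (MIPE, 11-point) or 0.59 nM-46 µM (NPC, 8-point) in primary screens, 11-point in follow-ups.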

[2] = qHTS of pediatric cancer cell lines to identify multiple opportunities for drug repurposing: Primary screen for BT-12 cells (AID 1347101); note: nearly all actives have a fitted effect of over 25% in size
Outline: as §1

[3] = qHTS of pediatric cancer cell lines to identify multiple opportunities for drug repurposing: Primary screen for Rh18 cells (AID 1347102); note: nearly all actives have a fitted effect of over 65% in size
Outline: as §1

[4] = qHTS of pediatric cancer cell lines to identify multiple opportunities for drug repurposing: Primary screen for OHS-50 cells (AID 1347103); note: nearly all actives have a fitted effect of over 40% in size
Outline: as §1

[5] = qHTS of pediatric cancer cell lines to identify multiple opportunities for drug repurposing: Primary screen for RD cells (AID 1347104); note: nearly all actives have a fitted effect of over 55% in size
Outline: (§2)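 Cells plated at 500-1,000/well in growth medium, compounds added after 5 h. MIPE tested at 11 points (from 0.78 nM), NPC at 8 points (from 0.59 nM). CellTiter-Glo luminescence after 48 h; concentration-response curves from primary screen.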

[6] = qHTS of pediatric cancer cell lines to identify multiple opportunities for drug repurposing: Primary screen for MG 63 (6-TG R) cells (AID 1347105); note: nearly all actives have a fitted effect of over 50% in size
Outline: as §2

[7] = qHTS of pediatric cancer cell lines to identify multiple opportunities for drug repurposing: Primary screen for control Hh wild type fibroblast cells (AID 1347106); note: nearly all actives have a fitted effect of over 55% in size
Outline: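 Cells (500-1,000/well) in growth media were settled 5 h at 37 degrees C, then given compounds for 48 h. Viability was read as CellTiter-Glo luminescence. Primary runs used MIPE at 11 points (0.78 nM-46 µM) and NPC at 8 points (0.59 nM-46 µM); follow-ups used 11 points.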

[8] = qHTS of pediatric cancer cell lines to identify multiple opportunities for drug repurposing: Primary screen for Rh30 cells (AID 1347107); note: nearly all actives have a fitted effect of over 75% in size
Outline: as §1

[9] = qHTS of pediatric cancer cell lines to identify multiple opportunities for drug repurposing: Primary screen for Rh41 cells (AID 1347108); note: nearly all actives have a fitted effect of over 70% in size
Outline: as §2

[10] = qHTS of pediatric cancer cell lines to identify multiple opportunities for drug repurposing: Primary screen for NB1643 cells (AID 1347099); note: nearly all actives have a fitted effect of over 50% in size
Outline: as §2

Measured: Potency
Potency is the fitted concentration of half-maximal effect.

Cc1ccc(Cl)c(O)c1
inactive: [1] | [2] | [3] | [4] | [5] | [6] | [7] | [8] | [9]

CCN1C[C@]2(OC(=O)c3ccccc3NC(C)=O)CC[C@H](OC)[C@@]34[C@H]5CC6[C@@H](OC)C[C@](O)(C(C[C@@H]23)[C@@H]14)[C@@]5(O)[C@@H]6OC
inactive: [1] | [2] | [3] | [4] | [5] | [6] | [7] | [8] | [9]

C=C[C@@H]1CN2CCC1C[C@@H]2[C@@H](O)c1ccnc2ccccc12 (stereo partly specified)
inactive: [6] | [7]
active: [10] 10.5 µM | [4] 30.6 µM | [5] 29.6 µM

CC(C)(O)C(=O)Nc1ccc([N+](=O)[O-])c(C(F)(F)F)c1
active: [10] 5.9 µM | [5] 29.6 µM
inactive: [3]

CC(C)N(CCNC(=O)CN1CCCC1=O)C(C)C
inactive: [1] | [2] | [3] | [4] | [5] | [6] | [7] | [8] | [9]

COC(C)(C)CCCC(C)C/C=C/C(C)=C/C(=O)OC(C)C (stereo unspecified)
inactive: [10] | [2] | [4] | [5] | [6] | [7] | [8] | [9]

COc1ccc(C(c2ccc(OC)cc2)C(Cl)(Cl)Cl)cc1
inactive: [7]
active: [10] 42.8 µM

CCOC(=O)c1c(C(C#N)=CN)c2ccc(Cl)c(Cl)c2n1C
inactive: [1] | [2] | [3] | [4] | [5] | [7]

O=C(N[C@H]1CN2CCC1CC2)c1ccc(Cl)cc1
inactive: [2]
active: [10] 2.64 µM | [5] 26.4 µM

C[C@](O)(COc1ccc(C#N)cc1)C(=O)Nc1ccc(C#N)c(C(F)(F)F)c1
active: [10] 23.5 µM | [4] 27.3 µM
inactive: [3] | [6] | [7] | [8] | [9]

CC(=O)N(C)c1cccc(-c2ccnc3c(C(=O)c4cccs4)cnn23)c1
inactive: [1] | [2] | [3] | [4] | [5] | [6] | [7] | [8] | [9]

CSCC[C@@H](NC(=O)[C@@H](Cc1ccccc1)NC(=O)CNC(=O)CNC(=O)[C@@H](N)Cc1ccc(O)cc1)C(=O)O
inactive: [1] | [2] | [3] | [4] | [5] | [6] | [7] | [8] | [9]

O=C(NCC1CCOCC1)c1cnc(Nc2ccc(Cl)cc2Cl)nc1C(F)(F)F
inactive: [7] | [8]
active: [10] 9.35 µM | [6] 29.6 µM

Nc1ccc(Sc2ccc(N)cc2)cc1
inactive: [1] | [2] | [3] | [4] | [5] | [6] | [7] | [8] | [9]

C1CCC(NC2CCCCC2)CC1
inactive: [1] | [2] | [3] | [4] | [5] | [6] | [7] | [8] | [9]

Oc1ccc2c3c1O[C@H]1[C@@H](O)C=C[C@H]4[C@@H](C2)NCC[C@@]341
inactive: [10] | [3] | [4] | [5] | [6] | [7] | [8] | [9]

Cc1nc(-c2ccc(-c3ccc(C(=O)N4CCc5cc6c(cc54)C4(CCN(C)CC4)CO6)cc3)c(C)c2)no1
inactive: [1] | [2] | [3] | [4] | [5] | [6] | [7] | [8] | [9]

CCCN(CCC)c1c([N+](=O)[O-])cc(S(N)(=O)=O)cc1[N+](=O)[O-]
active: [10] 48.6 µM | [2] 28.2 µM | [4] 28.2 µM | [5] 38.6 µM | [6] 48.6 µM | [9] 38.6 µM
inactive: [7]

COC1=CC(C)=C[C@@H](C)[C@@H](O)[C@@H](C)CC(C)=CC=C[C@H](OC)[C@H]([C@@H](C)[C@@H](O)[C@H](C)[C@@]2(O)C[C@@H](O)[C@H](C)[C@@H](C(C)C)O2)OC1=O
active: [10] 0.0093 µM | [2] 0.0049 µM | [4] 0.0014 µM | [5] 0.001 µM | [6] 0.0059 µM | [7] 0.0418 µM | [9] 16.6 µM

C[C@]12COC(=O)C[C@@H]1CC[C@@H]1[C@H]2CC[C@@]2(C)[C@H]1CC[C@]2(C)O
inactive: [1] | [2] | [3] | [4] | [5] | [6] | [7] | [8] | [9]

CC(=CCCC1=CCC(C2=CC(=O)OC2O)OC1O)CCC1=C(C)CCCC1(C)C (stereo unspecified)
inactive: [10] | [2] | [4] | [5] | [7] | [8]

C[C@@H]1O[C@@H](O[C@@H]2C=C3CC[C@@H]4[C@@H](CC[C@]5(C)[C@H](c6ccc(=O)oc6)CC[C@@]45O)[C@@]3(C)CC2)[C@H](O)[C@H](O)[C@H]1O
active: [10] 0.0833 µM | [2] 0.0193 µM | [4] 0.0172 µM | [5] 0.0074 µM | [6] 0.0047 µM | [9] 0.0235 µM

Fc1cc(Br)ccc1CBr
inactive: [1] | [2] | [3] | [4] | [5] | [6] | [7] | [8] | [9]

CC(C)(C)[C@]1(O)C[C@@H]2OC(=O)C[C@@]23C(=O)O[C@@H]2OC(=O)[C@H](O)C213 (stereo partly specified)
inactive: [1] | [2] | [3] | [4] | [5] | [6] | [7] | [8] | [9]

O=C1C(I)=CC(=C(c2cc(I)c(O)c(I)c2)c2ccccc2C(=O)O)C=C1I
inactive: [1] | [2] | [3] | [4] | [5] | [6] | [7] | [8]

CC1(N2CCC(n3c([C@@H]4CCCNC4)nc4ccccc43)CC2)CCCCCCC1
inactive: [6] | [8] | [9]
active: [1] 20.9 µM | [4] 24.3 µM | [5] 13.2 µM

CC(C)N[C@@H]1CCn2c(=O)[nH]c3cccc(c32)[C@@H]1O
active: [1] 0.743 µM | [2] 3.06 µM | [4] 1.37 µM | [5] 3.72 µM | [7] 11.8 µM | [8] 1.48 µM
inactive: [6]

CN[C@@H]1Cc2cccc3[nH]c(=O)n(c23)C1
inactive: [1] | [2] | [3] | [5] | [6] | [7] | [8]

O=C(O)C(Cl)Cl
inactive: [1] | [2] | [4] | [5] | [6] | [7] | [8] | [9]

O=[N+]([O-])c1ncc[nH]1
inactive: [1] | [3] | [4] | [5] | [6] | [7] | [8] | [9]

CCO/N=C(\CC)C1=C(O)CC(c2c(C)cc(C)cc2C)CC1=O (stereo unspecified)
inactive: [1] | [5] | [6] | [7] | [8] | [9]

Nc1ccc(Cl)cc1N
inactive: [2] | [3] | [4] | [5] | [6] | [7] | [8] | [9]

COc1ccc2c(c[n+](C)c3c4cc5c(cc4ccc23)OCO5)c1OC
active: [1] 8.33 µM | [2] 24.3 µM | [3] 8.33 µM | [4] 8.63 µM | [5] 10.5 µM | [7] 26.4 µM | [8] 20.9 µM | [9] 10.5 µM

CC[C@@H](C(N)=O)N1CCCC1=O
inactive: [1] | [2] | [3] | [4] | [6] | [7] | [8] | [9]

COc1ccc(N(C(=O)Oc2c(C)cccc2C)c2ccnc(Nc3ccc(N4CCN(C)CC4)cc3)n2)c(OC)c1
inactive: [3] | [8] | [9]
active: [1] 1.48 µM | [4] 9.68 µM

CCCN1CCO[C@@H]2c3cc(O)ccc3OC[C@@H]21
inactive: [3] | [4] | [6] | [7] | [8] | [9]
active: [1] 14.8 µM

C#CC1(O)CCC2C3CCC4=CC(=O)CCC4(C)C3CCC21C (stereo unspecified)
inactive: [1] | [2] | [4] | [5] | [6] | [7] | [8] | [9]

COc1ccc2c(c1)[C@]13CCCCC1C(C2)N(C)CC3 (stereo partly specified)
inactive: [1] | [2] | [3] | [5] | [6] | [7] | [8] | [9]

CC[C@H]1C=CC=CC[C@@H](C)[C@H](O)[C@@](C)(O)C(=O)[C@@H](C)[C@H](O)[C@@H](C)C(=O)[C@@H](C)[C@H](O)[C@@H](C)C=CC(=O)O[C@@H]2[C@@H](C)[C@H](CC1)O[C@]1(CC[C@H](C)[C@H](C[C@@H](C)O)O1)[C@H]2C
active: [1] 18.7 µM | [2] 0.0061 µM | [4] 0.0049 µM | [5] 23.5 µM
inactive: [7] | [8]

CCOC(=O)Nc1ccc(NCc2ccc(F)cc2)cc1N
active: [5] 26.4 µM
inactive: [2] | [3] | [4] | [6] | [7] | [8]
